In the library only some 2.1% were active in any assay of this set; here they are far more common.
CASP6 VEID inh – human caspase-6 inhibitors, primary screen, biochemical, VEID-R110 fluorescence, single point, set 2. P55212. purified caspase-6, Z-VEID-R110 cleavage fluorescence. inhibition, % at 12.5 µM. 350,000 compounds, 0.53% hits. AID 686996, 2013;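 active means mean inhibition across replicates at least about 35%, with every replicate also reaching that limit, limit read from the data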
ARNT TACC3 PPI – disruptors of ARNT/TACC3 protein interaction, primary screen, biochemical, AlphaScreen, single concentration; inhibition, % at 9.99 µM; AID 623870, 2012; 390,000 compounds, 0.66% hits; AlphaScreen His-ARNT PAS-B/GST-TACC3 binding, luminescence; TACC3 fragment carries E629A point mutation;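 active means mean inhibition of replicates at least 50% and at least half of replicates each reaching 50%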
PfHsp90 set2 – growth inhibition of PfHsp90-expressing yeast, primary screen, antimalarial PfHsp90 inhibitor project, S. cerevisiae, BacTiter-Glo luminescence, single point, set 2; inhibition, % at 9.4 µM; 310,000 compounds, 0.32% hits; BacTiter-Glo ATP, 48 h; yeast lacking PDR1 and PDR3 efflux regulators;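 active means every replicate shows inhibition above about 80%, whatever the replicate mean, limit read from the data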
SIRT5 inh – SIRT5 desuccinylase inhibitors, primary screen, biochemical, fluorescence imaging, single point, set 5; NAD-dependent protein deacylase sirtuin-5, mitochondrial (Homo sapiens), Q9NXA8; Purified SirT5, succinyl-peptide AMC, trypsin-coupled fluorescence; inhibition, % at 15 µM; 330,000 compounds, 1.1% hits; in the data active means inhibition above about 15%
NSD2 inh – NSD2 histone methyltransferase inhibitors, primary screen, biochemical, AlphaScreen, single concentration, set 2; Histone-lysine N-methyltransferase NSD2 (Homo sapiens), O96028; NSD2 peptide methylation, 120 min; inhibition, % at 12.5 µM; 310,000 compounds, 0.54% hits; in the data active means inhibition above about 50%
Target sequence (O96028 whole entry, looked up): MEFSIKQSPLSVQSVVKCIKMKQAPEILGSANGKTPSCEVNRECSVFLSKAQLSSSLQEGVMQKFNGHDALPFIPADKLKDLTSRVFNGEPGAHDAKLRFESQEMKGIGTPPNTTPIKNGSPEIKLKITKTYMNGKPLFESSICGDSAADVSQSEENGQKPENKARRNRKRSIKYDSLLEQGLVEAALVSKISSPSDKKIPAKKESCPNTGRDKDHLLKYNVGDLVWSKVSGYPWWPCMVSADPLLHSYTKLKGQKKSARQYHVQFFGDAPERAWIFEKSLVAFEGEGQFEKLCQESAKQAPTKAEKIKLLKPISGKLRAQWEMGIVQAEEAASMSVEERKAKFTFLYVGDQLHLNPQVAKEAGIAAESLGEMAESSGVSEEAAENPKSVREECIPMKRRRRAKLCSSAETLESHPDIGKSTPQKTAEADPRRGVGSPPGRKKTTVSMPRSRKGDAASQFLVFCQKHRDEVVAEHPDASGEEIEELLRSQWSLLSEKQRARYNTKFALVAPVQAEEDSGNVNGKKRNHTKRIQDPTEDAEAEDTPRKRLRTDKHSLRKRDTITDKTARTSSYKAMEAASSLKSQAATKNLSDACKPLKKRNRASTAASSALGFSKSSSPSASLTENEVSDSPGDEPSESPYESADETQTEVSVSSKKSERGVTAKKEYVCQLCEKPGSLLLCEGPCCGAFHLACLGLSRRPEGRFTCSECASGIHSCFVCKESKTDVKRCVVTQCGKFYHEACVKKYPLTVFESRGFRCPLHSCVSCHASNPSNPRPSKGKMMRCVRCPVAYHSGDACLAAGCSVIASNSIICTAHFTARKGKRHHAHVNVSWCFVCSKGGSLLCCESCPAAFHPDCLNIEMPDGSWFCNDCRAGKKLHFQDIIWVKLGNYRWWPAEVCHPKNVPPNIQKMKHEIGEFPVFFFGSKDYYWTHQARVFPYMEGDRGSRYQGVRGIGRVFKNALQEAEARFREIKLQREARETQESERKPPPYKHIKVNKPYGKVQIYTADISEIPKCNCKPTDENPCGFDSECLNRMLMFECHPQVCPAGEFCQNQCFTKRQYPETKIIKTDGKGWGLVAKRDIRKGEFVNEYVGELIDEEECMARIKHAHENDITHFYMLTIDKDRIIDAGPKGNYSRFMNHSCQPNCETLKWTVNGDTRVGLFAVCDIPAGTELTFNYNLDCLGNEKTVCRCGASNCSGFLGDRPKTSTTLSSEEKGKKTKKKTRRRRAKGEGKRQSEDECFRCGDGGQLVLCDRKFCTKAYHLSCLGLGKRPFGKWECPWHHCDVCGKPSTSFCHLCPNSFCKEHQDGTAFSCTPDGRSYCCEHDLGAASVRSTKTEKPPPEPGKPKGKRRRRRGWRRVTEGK
A number is an active result; – = inactive; · = not tested or not shown.

SMILES | CASP6 VEID inh | ARNT TACC3 PPI | PfHsp90 set2 | SIRT5 inh | NSD2 inh
Cc1cc(Cl)c(C)c(S(=O)(=O)Oc2ccccc2NC(=O)CCC(=O)O)c1Cl | – | 28 | – | – | ·
O=[N+]([O-])c1cccc(-c2csc(Nc3ccccc3)n2)c1 | – | – | – | – | –
COc1ccc2c(c1)CCc1sc(NC(=O)c3ccc(C)cc3)nc1-2 | · | – | – | · | ·
CC(=O)Nc1ccc(NC2=C(Cl)C(=O)c3ccccc3C2=O)cc1 | – | · | · | – | –
O=C(Cc1ccc(F)cc1)OCC(=O)N1CCN(S(=O)(=O)c2ccc(Cl)cc2)CC1 | – | – | · | 19.3 | –
COc1cccc(-n2c(C)cc(/C=C3/C(=N)N4C(=NC3=O)SN=C4S(C)(=O)=O)c2C)c1 | 43 | – | – | – | –
COc1ccc(-c2nn(-c3ccccc3)cc2N)cc1 | – | – | – | – | 62.7
C[C@@H]1CN([C@@H](C)CO)C(=O)Cc2cc(NC(=O)CCCCCC(=O)Nc3ccccc3N)ccc2O[C@@H]1CN(C)Cc1ccc(Oc2ccccc2)cc1 | – | – | · | 26 | ·
O=C(NCC[C@@H]1CC[C@@H](NC(=O)c2cccnc2)[C@@H](CO)O1)Nc1ccc(Cl)cc1 | – | – | · | – | ·
CCN(CC)CCNC(=O)CCN1N=C(c2ccccc2)CCC1=O | · | – | – | 26 | –
COc1cnn(-c2ccc(Br)cc2)c(=O)c1SCc1ccccc1 | – | – | – | 28 | –
CCCc1cn(CC[C@H]2CC[C@H](NS(=O)(=O)c3ccc(-c4ccccc4)cc3)[C@@H](CO)O2)nn1 | – | – | · | – | ·
COc1ccc(-c2cnc3c(c2)C(=O)N([C@H](C)CO)C[C@H](C)[C@@H](CN(C)Cc2cccnc2)O3)cc1 | – | – | · | – | ·
Cc1ccc(N=Cc2cc(Cc3ccccc3Cl)cc([N+](=O)[O-])c2O)c(O)c1 | · | – | 110.6 | · | –
O=C(NN=Cc1ccccc1O)C(O)c1ccccc1 (stereo unspecified) | – | 43 | – | · | –
O=C(O)CSc1c2c(nc3cc(C(=O)Nc4cccc(C(F)(F)F)c4)ccc13)CCC2 | 79 | – | – | – | –
COC(=O)c1ccccc1NC1=C/C(=N\S(=O)(=O)c2cccs2)c2ccccc2C1=O | – | – | – | · | –
Cc1cccc(/C(N)=N/OC(=O)COc2ccc(Cl)cc2)c1 | – | – | · | 35 | –
O=C(NC[C@@H]1CC[C@@H]2[C@@H](CN2S(=O)(=O)c2ccccc2[N+](=O)[O-])O1)C1CCOCC1 | 53 | · | · | – | ·
Cc1cc(C)n(-c2nnc(C)n2/N=C/c2ccc(O)cc2)n1 | – | · | – | 18 | –
Cc1ccc(Sc2ncccc2C(=O)O)cc1 | · | – | – | · | –
C[C@@H]1CCCCO[C@@H](CN(C)S(=O)(=O)c2ccc(F)cc2)[C@H](C)CN([C@H](C)CO)C(=O)c2cc(NS(=O)(=O)c3ccccc3)ccc2O1 | – | – | · | 16 | ·
COc1ccc(CN2CC3(CCN(C(=O)C4CC4)CC3)c3c(n(C)c4cc(OC)ccc34)[C@@H]2CO)cc1 | – | · | · | – | ·
O=C(C[C@@H]1C=C[C@@H](NC(=O)NC2CCCCC2)[C@@H](CO)O1)NCc1ccccc1 | – | – | · | · | ·
C[C@H](CO)N1C[C@H](C)[C@@H](CN(C)Cc2ccc(Cl)c(Cl)c2)Oc2ccc(NS(=O)(=O)c3ccccc3)cc2CC1=O | – | – | · | 28 | ·
SMILES | CASP6 VEID inh | ARNT TACC3 PPI | PfHsp90 set2 | SIRT5 inh | NSD2 inh
CCCC#Cc1ccc2c(c1)O[C@H](CN(C)C(=O)c1ccccc1F)[C@@H](C)CN([C@@H](C)CO)S2(=O)=O | – | – | · | 19 | ·
COc1ccc(CNC(=O)c2nc(S(=O)(=O)Cc3ccccc3)ncc2Cl)cc1 | – | – | – | 21 | –
C[C@@H]1CN([C@@H](C)CO)C(=O)c2cc(NS(=O)(=O)c3ccc(F)cc3)ccc2O[C@@H](C)CCCCO[C@@H]1CN(C)S(=O)(=O)c1ccc(Cl)cc1 | – | – | · | 25 | ·
O=C(O)c1ccc(CNCc2cccc(Cl)c2)cc1 | – | – | – | 21 | –
O=C(NN1C(=O)NC2(CCCCC2)C1=O)c1ccc(Cl)c(Cl)c1 | – | – | – | 17 | –
NS(=O)(=O)c1ccc2c(c1)C(=NO)c1cc(S(N)(=O)=O)ccc1-2 | – | – | – | – | –
CCOC(=O)c1cc(C(C)C)sc1NC(=O)COC(=O)CCS(=O)(=O)c1ccccc1 | – | – | – | 34 | –
O=C(C1CCCC1)N1CC2(C1)[C@@H](c1ccccc1)[C@@H](CO)N2Cc1cncnc1 | – | · | · | – | ·
CCCNC(=O)N1C[C@@H](O)COC[C@@H]2O[C@@H](CC(=O)NCCCN3CCOCC3)CC[C@H]21 | – | – | · | – | ·
COc1ccc(-c2nnc(SCC(=O)NC3CCCCC3)o2)cc1 | – | – | – | – | –
O=C(N[C@H]1CC[C@H](CCNS(=O)(=O)c2ccccc2Cl)O[C@@H]1CO)c1ccccc1 | – | – | · | 18.5 | ·
O=C(C[C@H]1C=C[C@H](NC(=O)Cc2ccccn2)[C@H](CO)O1)NCCc1ccccc1 | – | · | · | – | ·
Cc1ccc(S(=O)(=O)Nc2ccc3c(c2)C(=O)N([C@@H](C)CO)C[C@H](C)[C@H](CN(C)S(=O)(=O)c2ccc(F)cc2)OCCCC[C@@H](C)O3)cc1 | – | – | · | 18 | ·
N/C(=N\OC(=O)c1ccc2ccccc2c1)c1ccccc1Cl | – | – | 100 | – | –
O=C(N/N=C(\c1ccccc1)c1cccnc1)c1cccc(F)c1 | – | 57 | · | – | –
Cc1noc(C)c1NC(=O)Nc1ccc2c(c1)C(=O)N([C@H](C)CO)C[C@H](C)[C@H](CN(C)S(=O)(=O)c1ccc(F)cc1)OCCCC[C@H](C)O2 | – | – | · | – | ·
COc1ccc(-c2csc(Nc3ncccc3C)n2)cc1OC | · | – | – | · | –
COc1ccc(NC(=O)c2cccnc2)cc1 | – | – | – | – | –
CC(=O)N1CCN(c2ccccc2NC(=O)COc2ccccc2C)CC1 | – | – | – | – | –
C[C@@H]1CN([C@H](C)CO)C(=O)c2cc(NS(=O)(=O)c3ccc(Cl)cc3)ccc2O[C@H]1CN(C)Cc1ccc2c(c1)OCO2 | – | – | · | 19.7 | ·
CCCc1cn(CC[C@@H]2CC[C@@H](NS(=O)(=O)c3ccccc3Cl)[C@H](CO)O2)nn1 | – | – | · | – | ·
